Screens (PubChem)
The sample as a whole holds a higher share of hits than the screen did.
HBB splice mod: modulators of hemoglobin beta chain splicing; HBB splicing reporter cell assay, activation; EGFP reporter with mutant IVS2-654 intron; response scale: normalised to 500 nM splice-correcting PNA; Potency, µM (top dose mostly 46.1 µM), for the others: at the top dose activation, usual class: activators; hit rate 0.06% among 65,000; also: potency is read from the fitted curve at half-maximal effect; 0% is about no effect
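HeLa cells stably expressing EGFP interrupted by mutant beta-globin intron 2 (IVS2-654), 500/well in 2% FCS. Treated with compound for 2 days at 37C. Splicing correction scored as total well GFP intensity (488 nm excitation, 500-520 nm emission); 500 nM antisense PNA served as control.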
Hsp90 Hop PPI: changes Hsp90-Hop TPR2A binding signal, up or down; AlphaScreen TPR2A-His6 binding biotin-Hsp90 C-terminal peptide; Potency, µM (top dose mostly 57 µM), for inactives: top-dose activity change, negative = inhibition; hit rate 0.44% among 71,000; AID 595; active = well fitted curve in either direction with a large enough effect; inconclusive = small, poorly fitted or top-dose-only effect, or another doubt; also: potency is read from the fitted curve at half-maximal effect; % is scaled to controls: 0 for no effect and ±100 for the full control effect
Ub-GFP proteasome: ubiquitin-GFP accumulation via proteasome inhibition; Ubiquitin-GFP reporter cells, proteasome inhibition, GFP fluorescence; response scale: untreated = 0%, 10 µM MG-132 = 100%; Potency, µM (top dose mostly 45.9 µM), without a hit: at the top dose activation (GFP accumulation), actives largely listed as activators; 67,000 tested, under 10 active; AID 526; active = well fitted activation curve with a large enough effect, not every such curve was filed as active; inconclusive = small, poorly fitted or top-dose-only effect, or another doubt; inactive = no such curve, though single readings can be large or run the other way; also: potency is read from the fitted curve at half-maximal effect
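U2OS Ub(G76V)-GFP reporter; O/N plating, 0.5% FBS; cpd 46 uM–2.9 nM, 4 h, 37 °C; GFP+ cell count, 488/515 nm; norm. to basal vs 10 uM MG-132; CRC fit.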
IkB sig inh: inhibitors of IkB signaling in ABC-DLBCL cells. Potency, µM (titrated, usually from 57.1 µM), for the others: top-dose IkBa stabilization activation. AID 445. hit rate 0.04% among 110,000. ABC-DLBCL IkBa-CBG/CBR dual luciferase ratio, 4 h; response scale: scaled: untreated 0%, proteasome inhibitor 100%; active = well fitted curve in the direction sought with a large enough effect in the signal ratio, not every such curve was filed as active; inconclusive = small, poorly fitted or top-dose-only effect, or a change in a side signal; the % refers to the signal ratio;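 also: potency is read from the fitted curve at half-maximal effect; the direction sought is a rising ratio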
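Curves were fitted separately to fusion (green), unfused (red) and ratio luminescence, then classed by r2, magnitude and activity. Cells: OCI-Ly3, 4 h compound plus doxycycline at 37C; 10 uM MG-132 defined full response.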
Epigenetic mod: derepresses silenced GFP locus in mouse C127i cells. Potency, µM (highest dose often 46.1 µM), inactives show top-dose GFP derepression (activation). hit rate 0.09% among 68,000. mouse C127i GFP locus derepression, cytometry, 30 h; also: % of control where 0% means no effect
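Murine C127i mammary cells carrying a silenced, stably integrated CMV-driven GFP reporter were treated with compound for 30 hours at 37 C. After PBS washes, GFP-positive cells were counted by laser-scanning microplate cytometry.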
The depositor's hits bear a star; ? = inconclusive; · = no result given; [ ] = remark or other dose. Unless noted, calls follow the shape of the dose curve; as a rule, active = well fitted curve in the direction sought with a large enough effect; inconclusive = small, poorly fitted or top-dose-only effect, or another doubt; inactive = no such curve, though single readings can be large; an effect the other way counts as inactive or inconclusive.

SMILES | HBB splice mod | Hsp90 Hop PPI | Ub-GFP proteasome | IkB sig inh | Epigenetic mod
O=C1C2=CC[C@H]3C(=O)N(C[C@@H]4CCCO4)C(=O)[C@@H]3[C@@H]2[C@H](O)[C@@H]2O[C@H]12 | 6%[9.22 µM] | · | · | · | ·
CN(C)C(=O)CSc1cccc2cccnc12 | -1% | ? | -3% | ? | ?
Cc1ccc(-c2nc(-c3ccccc3)no2)c(Cl)c1 | -1% | 25µM* | 3% | ? | -4%
Clc1ccc(Cl)c(Cl)c1Cl | 0% | 0% | · | 2% | ·
O=C(Nc1cccc(C(=O)N2CCOCC2)c1)c1cncc(Br)c1 | 0% | -3% | 0% | 1% | 8%
N#Cc1c(N2CCCC2)nc(N)c2c(N)nc(N3CCCC3)cc12 | -4% | 25µM* | 1% | 0% | 0%
Nc1nc2n[nH]nc2c(=O)[nH]1 | 0.79µM* | 1%[26 µM] | 20%[20.5 µM] | ? | 7%[20.6 µM]
CC1(NC[C@@H](O)COc2cccc3[nH]ccc23)CCC(C(C)(C)NC(=O)CBr)CC1 (some centres not stated) | 0% | -16% | -5% | 18% | 2%
COC(=O)C1C(C)OC(=O)NC1c1ccccc1 (configuration not stated) | 0%[9.22 µM] | · | · | · | ·
COc1ccc2nc(N3CCCCC3)c(C#N)cc2c1 | · | 25µM* | 6% | -3% | -2%
Oc1ccc(CNc2ccc(F)cc2)c2cccnc12 | · | 7.9µM* | -9% | ? | 4%
NCCCCNCCCN | 0% | -2% | 3% | ? | 0%
O=C1O[C@@H]([C@H](O)[C@H](O)[C@H](O)CO)[C@@H](O)[C@@H]1O | 5%[9.22 µM] | -1%[11 µM] | 2%[9.17 µM] | -1%[11.4 µM] | 0%[9.22 µM]
COC(=O)/C(=C1/Oc2cc(C)oc(=O)c2S1)C(F)(F)F | · | · | · | · | 10µM*
N#Cc1c(C(F)(F)F)cc(-c2ccco2)nc1SCc1ccncc1 | 22%[57.5 µM] | -11% | -8% | 1% | 18%
S=C(S)N1CCCC1 | 2% | -7% | 0% | ? | 0.63µM*
CC(C)c1ccc2c(c1)CC[C@@H]1[C@@](C)(CN)CCC[C@@]21C | · | 2% | -1% | ? | 12%[9.22 µM]
Oc1ccc(CN2CCN(Cc3ccccc3)CC2)c2cccnc12 | · | 4µM* | -3% | 1% | ?
O[C@@H](COc1cccc2ccccc12)CN1CCOCC1 | 0%[9.22 µM] | -2%[11 µM] | -7%[9.17 µM] | 0%[11.4 µM] | 2%[9.22 µM]
CN(C)S(=O)(=O)c1ccc2c(c1)/C(=C/c1cc3c([nH]1)CCCC3)C(=O)N2 | 4µM* | -9% | 1% | -15% | 16µM*
CC(=O)Nc1ccc(NC(=O)CN(C)S(=O)(=O)c2ccc3c(c2)CCCC(=O)N3)cc1 | · | · | · | 0% | ·
NCCNCCNCCN | 0% | 6.3µM* | · | 2% | ·
OCCN1CCN(C(c2cccs2)c2ccc3cccnc3c2O)CC1 (configuration not stated) | 4%[0.369 µM] | 32µM* | 6% | ? | 2%
O=C(Nc1nc(-c2ccccn2)cs1)C1COc2ccccc2O1 (configuration not stated) | -1% | 16µM* | 8% | ? | ·
N/C(CC/C(N)=N/O)=N\O | 4%[9.22 µM] | -2%[11 µM] | -5%[9.17 µM] | 0%[11.4 µM] | 0%[9.22 µM]
SMILES | HBB splice mod | Hsp90 Hop PPI | Ub-GFP proteasome | IkB sig inh | Epigenetic mod
CCOC(=O)c1c(C)[nH]c(C(=O)CN2CCOCC2)c1C | -1% | -1% | -5% | -2% | 5%
C#CCN1C(C)=C(C(=O)OC)[C@@H](c2cccc([N+](=O)[O-])c2)C(C(=O)OCC)=C1C | 0% | -9% | 0% | 3% | -2%
CN(C)c1ccc(/C=N/n2ncc3ccccc32)cc1 | -1% | 25µM* | 9% | ? | -1%
N#Cc1c(C(F)(F)F)cc(-c2ccco2)nc1SCc1ccccn1 | 16µM* | 9% | -4% | 5% | ?
c1cc(CSSCc2ccncc2)ccn1 | 1%[9.22 µM] | 0%[11 µM] | 7%[9.17 µM] | -2%[11.4 µM] | -2%[9.22 µM]
COc1ccc2nc(N3CCCC3)c(C#N)cc2c1 | · | 25µM* | 4% | -2% | 10%
Oc1c(CN2CCCCC2)cc(Br)c2cccnc12 | -1% | 3.2µM* | 22% | ? | 3.2µM*
